The nature of experiment [1]: UKN4_HCS_LUHMES_cell_viability: Viability Assessment in the University of Konstanz (UKN) Leist Lab Neurite Outgrowth Assay in human LUHMES cells (UKN4) (AID 2284232). As to the method:
UKN4_HCS_LUHMES is a cell-based, multiplexed-readout assay screening for neurite outgrowth and cell viability that uses LUHMES, a human central nervous system cell line, with measurements taken at […] after chemical dosing in a microplate: 96-well plate. UKN4, also referred to as NeuriTox, is an assay that uses LUHMES neuronal precursors as a model of dopaminergic neuronal differentiation. Following a 2-day differentiation period, cells are exposed to chemicals for 24 hr and neurite area is evaluated as a marker of neurite outgrowth using high-content imaging of cells stained with calcein AM. Cell viability is assessed using stain Hoechst H-33342.UKN4_HCS_LUHMES_cell_viability is an assay component measured from the UKN4_HCS_LHUMES assay. It is designed to make measurements of enzyme activity, a form of viability reporter, as detected with Fluorescence intensity signals by HCS Fluorescent Imaging.The assay endpoint UKN4_HCS_LUHMES_cell_viability was analyzed with bidirectional fitting relative to DMSO as the negative control and baseline of activity. Using a type of viability reporter, gain or loss-of-signal activity can be used to understand viability effects. To generalize the intended target to other relatable targets, this assay endpoint is annotated to the cell cycle intended target family, where the subfamily is viability.
Proliferating LUHMES cells are seeded in proliferation medium for 24 hours. Day 0: Medium is changed from proliferation medium to differentiation medium. Day 2: Cell number reaches about 30-40 Mio per T175 flask. Cells are trypsinized and replated onto 96-well plates (30000 cells/well in 90 ul) in differentiation medium without cAMP and GDNF. At about 30 min - 2 hours after seeding, when cells have attached, the compounds are added (10 ul of each dilution; total volume 100 ul). Day 3: 23.5 h after toxicant treatment, cells are live-stained with H-33342 and calcein-AM and incubated for 30 min. After 24 h of treatment (including staining), the cells are imaged using a high-content microscope (Cellomics).

A short description of experiment [2]: UKN2_HCS_IMR90_cell_viability: Viability Assessment in the University of Konstanz (UKN) Leist Lab Neural Crest Cell Migration Assay in human induced IMR90 Pluripotent Stem Cells (UKN2) (AID 2284233).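 Further: viability of neural crest cells differentiated from IMR90 iPSC measured by calcein-AM fluorescence imaging; cells exposed to compound for 24 h after a 24 h migration phase.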 The method in brief:
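iPSC-derived (IMR90) neural crest cells seeded around silicone stoppers on PLO/laminin/fibronectin; after 24 h migration in N2-S with EGF/FGF, chemical added for 24 h. Calcein-AM/Hoechst stained 30 min, high-content imaged; bidirectional fit versus DMSO.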

Experiment [3] in a line: TAMU_PeakParms_SingleDonor1434_QT: Texas A&M University (TAMU) 1.5-hr Human Induced Pluripotent Stem Cell (iPSC)-derived Cardiomyocytes Calcium (Ca+2) Flux Assay for Cardiotoxicity: QT (decay-rise ratio) (AID 2284235; active means hit-call score of the fitted dose curve at least 0.9, where 1 is the maximum). The method in brief: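 iPSC-derived cardiomyocytes (single donor 1434) dosed at 0.2, 1, 10, 100 uM final in 0.5% DMSO, 90 min at 37C. Ca2+ flux fluorescence decay/rise ratio; EC05 (5% increase versus DMSO) as POD, excluding beat-arrest and severe-notch data.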

Read-out in experiment [4]: Secreted IgG (sIgG), gene 3500
The experiment is described as follows: BSK_BT_sIgG: BioMAP Diversity Plus: BT Assay for Secreted IgG (sIgG) Biomarker Activity (AID 2284226). As to conditions: primary human B cells with PBMC. Put shortly: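 Read-out: ELISA for secreted IgG after 24 h of chemical exposure in a B cell plus PBMC co-culture. Values reflect upward-direction fitting against DMSO negative controls.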

A short description of experiment [5]: BSK_BT_Bcell_Proliferation: Viability Assessment in the BioMAP Diversity Plus: BT Assay for B cell Proliferation (AID 2284227). The conditions noted are these: primary human B cells with PBMC. The method in brief: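 Read-out is absorbance at 560 nm from sulforhodamine B staining of total protein, reflecting relative cell numbers in a human B cell and PBMC co-culture after 72 h of chemical exposure. Values were referenced to DMSO.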

Read-out in experiment [6]: Interleukin 6 (IL6), IL6 (gene 3569)
In words: BSK_BT_xIL6: BioMAP Diversity Plus: BT Assay for Interleukin 6 (IL6) Biomarker Activity (AID 2284228). As to conditions: primary human B cells with PBMC. Put shortly: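 Human B cell/PBMC co-culture; secreted IL-6 quantified by Luminex xMAP 24 h after chemical dosing, fitted relative to DMSO. Parallel PBMC viability by Alamar Blue after 1 h pretreatment, 20 ng/mL SEB and TSST-1, 90 h incubation.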

Read-out in experiment [7]: Interleukin 17A (IL17A), IL17A (gene 3605)
In words: BSK_BT_xIL17A: BioMAP Diversity Plus: BT Assay for Interleukin 17A (IL17A) Biomarker Activity (AID 2284229). The conditions noted are these: primary human B cells with PBMC. The method in brief: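 Co-culture of human B cells and PBMC, dosed for 24 h in 96-well format. Secreted IL-17A measured with Luminex xMAP; gain-direction fitting against DMSO as baseline.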

Read-out in experiment [8]: Tumor necrosis factor (Homo sapiens) (UniProt P01375)
The experiment is described as follows: BSK_BT_xTNFa: BioMAP Diversity Plus: BT Assay for Tumor necrosis factor alpha (TNF-alpha) Biomarker Activity (AID 2284230). As to conditions: primary human B cells with PBMC. Put shortly:
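Human primary co-culture of B cells and peripheral blood mononuclear cells; TNF-alpha in supernatant, 24 h post-dose, Luminex multiplex; DMSO = baseline.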

Read-out in experiment [9]: Vascular cell adhesion molecule 1 (VCAM1), VCAM1 (gene 7412)
The experiment is described as follows: BSK_MyoF_VCAM1: BioMAP Diversity Plus: MyoF Assay for Vascular cell adhesion molecule 1 (VCAM1) Biomarker Activity (AID 2284231). As to conditions: primary human lung fibroblasts. The method in brief: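 Primary human lung fibroblasts (BioMAP MyoF system) dosed with chemical, VCAM-1 measured by ELISA 24 hours later. Fitted in the positive direction against DMSO; parallel SRB staining assessed cytotoxicity.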

Experiment [10] can be described thus: TAMU_HCS_1.5hr_SingleDonor1434_Cytotoxicity: Cytotoxicity Assessment using High-content Screening (HCS) Fluorescent Imaging for the Texas A&M University (TAMU) 1.5-hr Human Induced Pluripotent Stem Cell (iPSC)-derived Cardiotoxicity Assay (AID 2284234; active means hit-call score of the fitted dose curve at least 0.9, where 1 is the maximum). The method in brief:
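Human iPSC-derived cardiomyocytes dosed at 0.2, 1, 10, 100 uM final (0.5% DMSO) for 90 min at 37 C. Hoechst 33342-stained nuclei counted by 10x high-content imaging; POD is EC10, a 10% drop in total cell count versus DMSO.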

Several values for one entry are separate records, joined by “and”; a condition that tells them apart may be missing. Identical values can stand only once. Records with an inconclusive call do not appear. Some compounds were tested as several samples or in several runs, with calls that do not always agree. Activity calls are given as the source filed them. How the source made its calls, unless noted: active means hit-call score of the fitted dose curve at least 0.9, where 1 is the maximum; inactive means score below 0.9.

Tumor necrosis factor (Homo sapiens), sequence (P01375 whole entry, looked up): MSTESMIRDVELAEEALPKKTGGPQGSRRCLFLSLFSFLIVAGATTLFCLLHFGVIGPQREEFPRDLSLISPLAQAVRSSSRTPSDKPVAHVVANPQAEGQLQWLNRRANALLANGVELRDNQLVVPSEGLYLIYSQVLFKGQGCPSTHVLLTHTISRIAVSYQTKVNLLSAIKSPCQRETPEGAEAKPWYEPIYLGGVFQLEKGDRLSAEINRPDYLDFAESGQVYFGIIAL

As for `CCCC(CCC)C(=O)O`, the call in experiment [1], in experiment [2] and in [3] was inactive.

`FC(F)(F)C(F)(F)C(F)(F)C(F)(F)C(F)(F)C(F)(F)I`: the result in experiment [4], in [5], in experiment [6], in experiment [7] and in experiment [8] was inactive. Moreover, in [9], the AC50 is 25.3 µM (active) and 40.7 µM (active).

As for `OC[C@H]1O[C@@](CO)(O[C@H]2O[C@H](CO)[C@@H](O)[C@H](O)[C@H]2O)[C@@H](O)[C@@H]1O`, the compound was called inactive in experiment [10].

With `NC(=O)N1c2ccccc2C=Cc2ccccc21`, the compound was classed as inactive in [1] and in experiment [2].

Turning to `c1ccc2c(c1)-c1cccc3c1c-2cc1ccccc13`, the call in experiment [10] and in experiment [3] was inactive.

For `FC(F)(F)COC(OCC(F)(F)F)OCC(F)(F)F`, the outcome in experiment [4], in experiment [5], in [6], in experiment [7], in experiment [8] and in [9] was inactive.

Turning to `COc1cc2c(c(OC)c1OC)-c1ccc(OC)c(=O)cc1[C@@H](NC(C)=O)CC2`, the outcome in [3] was inactive.

Regarding `CCN(CC)C(=S)SSC(=S)N(CC)CC`, in experiment [10], the AC50 was 50 µM (active).

In the case of `S=P(N1CC1)(N1CC1)N1CC1`, the AC50 in experiment [4] was 2.71 µM (active); in experiment [5] it was 8.1 µM (active). Besides, the result in experiment [6], in experiment [7], in experiment [8] and in experiment [9] was inactive.

On to `FC(F)=C(F)C(F)(F)C(F)(F)C(F)(F)C(F)(F)C(F)(F)C(F)(F)F`, for which the outcome in experiment [4], in experiment [5], in experiment [6], in experiment [7], in experiment [8] and in experiment [9] was inactive.

Consider `FC(F)C(F)(F)COCC1CO1` (stereo not drawn), for which the result in experiment [4], in experiment [5], in experiment [6], in experiment [7], in experiment [8] and in [9] was inactive.

As to `O=S(=O)(O)CCC(F)(F)C(F)(F)C(F)(F)C(F)(F)C(F)(F)C(F)(F)F`, the outcome in [4], in experiment [5], in experiment [6], in experiment [7], in experiment [8] and in [9] was inactive. Further, the AC50 in experiment [5] is 30 µM (active).

Turning to `OCCC(F)(F)C(F)(F)C(F)(F)C(F)(F)F`, the outcome in [4], in [5], in experiment [6], in experiment [7], in experiment [8] and in experiment [9] was inactive.

These data come from PubChem BioAssay (EPA / NIEHS).
